Anesthetic bind: qHTS Assay for Identification of Novel General Anesthetics; Ferritin light chain (Equus caballus), P02791; apoferritin/1-aminoanthracene competitive binding, fluorescence; Potency, µM (highest dose often 77.5 µM), usual class: inhibitors; 0.074% of 350,000 active; also: nearly all actives have a fitted effect of over 20% in size
Target sequence (P02791 2-175 limits assumed): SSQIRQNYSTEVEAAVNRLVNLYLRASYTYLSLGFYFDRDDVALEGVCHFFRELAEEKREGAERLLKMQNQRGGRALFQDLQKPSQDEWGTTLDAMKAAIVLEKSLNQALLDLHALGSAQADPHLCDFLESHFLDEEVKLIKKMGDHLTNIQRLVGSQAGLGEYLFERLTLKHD
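In PBS, apoferritin at 10 uM is loaded with 1-AMA from a 50% saturated solution. After 10 min of compound exposure at ambient temperature, reduced 535 nm fluorescence indicates probe displacement.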
PINK1 expr mod: A Quantitative High throughput Screen to Identify Chemical Modulators of PINK1 Expression; PINK1 immunofluorescence, high-content cytometry, 24 h; Potency, µM (titrated, usually from 76.6 µM), usual class: activators; 0.2% of 410,000 active; active = well fitted activation curve with a large enough effect; inconclusive = small, poorly fitted or top-dose-only effect; cell line not stated here; also: nearly all actives have a fitted effect of over 65% in size
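PINK1 protein, normally rapidly degraded, was detected by immunofluorescence after 24 hour compound treatment of a stable cell line. Titration data (5 concentrations) came from laser-scanning cytometry, with CCCP-treated wells as controls.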
Epigenetic reg: Quantitative High-Throughput Screen for Regulators of Epigenetic Control; murine LDR cells, GFP reporter derepression, 30 h; 0.2% of 280,000 active; Potency, µM (series often up to 53.9 µM), usual class: activators; also: nearly all actives have a fitted effect of over 60% in size
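Reporter derepression read as number of fluorescent GFP-positive objects, 20-120 um in size, counted by laser-scanning cytometer. Mouse LDR line with an epigenetically silenced CMV-GFP locus; compound incubation 30 h, 37 C.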
HTT ATP protect: qHTS Multiplex Assay to Identify Dual Action Probes in a Cell Model of Huntington: Cytoprotection (ATP); PC12 HTT-Q103 induced, cytoprotection, ATP luminescence, 40 h; Potency, µM (titrated, usually from 56.4 µM), actives largely listed as activators; 0.14% of 230,000 active; also: nearly all actives have a fitted effect of over 45% in size
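Cells were plated at 1500 per well in phenol red-free DMEM with 5% equine and 5% calf serum. Tebufenozide (100 nM final) and compounds were added, then ATPlite reagent, and luminescence was read.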
HttQ103 aggreg: qHTS Multiplex Assay to Identify Dual Action Probes in a Cell Model of Huntington: Aggregate Formation (GFP). PC12 HttQ103-GFP aggregates, Acumen cytometry, 40 h. Potency, µM (series often up to 46.1 µM), usual class: inhibitors. 1.1% of 220,000 active. AID 1688, 2009; also: nearly all actives have a fitted effect of over 60% in size
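Ecdysone-promoter PC12 model expressing HTT exon 1 Q103 fused to GFP, induced by tebufenozide at 100 nM final. Compounds titrated; aggregates sized 1–25 µm scored on a 488 nm laser cytometer.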
TSG101-PTAP inh: qHTS Assay for Iinhibitors of HIV-1 Budding by Blocking the Interaction of PTAP/TSG101. 340,000 tested, under 10 active. Fluorescence polarization, FITC-PTAP peptide / Tsg101 binding. Tumor susceptibility gene 101 protein (Homo sapiens), Q99816. Potency, µM (doses to about 115 µM), most hits filed as inhibitors. AID 493005, 2010; active = well fitted inhibition curve with a large enough effect in the main read-out, with a control signal flat, not every such curve was filed as active; inconclusive = small, poorly fitted or top-dose-only effect, or effect the other way, or a change in a side signal; inactive = no such curve, though single readings can be large or run the other way
Target sequence (Q99816 whole entry, looked up): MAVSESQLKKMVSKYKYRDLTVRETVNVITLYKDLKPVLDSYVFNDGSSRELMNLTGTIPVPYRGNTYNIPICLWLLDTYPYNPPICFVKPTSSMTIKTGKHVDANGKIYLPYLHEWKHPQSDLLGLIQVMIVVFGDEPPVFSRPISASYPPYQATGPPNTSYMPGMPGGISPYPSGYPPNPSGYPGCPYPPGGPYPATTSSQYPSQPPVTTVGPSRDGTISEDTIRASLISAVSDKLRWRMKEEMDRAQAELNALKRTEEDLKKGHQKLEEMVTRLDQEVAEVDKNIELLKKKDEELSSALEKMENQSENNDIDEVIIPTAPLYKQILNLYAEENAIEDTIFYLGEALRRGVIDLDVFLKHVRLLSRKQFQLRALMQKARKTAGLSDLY
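FP read-out: FITC-PTAP peptide, 50 nM final, binding Tsg101 binding domain, 10 uM final; 20 min, r.t.; 10 mM HEPES pH 7.5, 0.15 M NaCl, 0.01% Tween 20, 3 mM EDTA, 0.1 mM TCEP.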
Hits are given with their value; . = inactive; ? = inconclusive; / = not tested or not shown; ! = a repeat was not active; [ ] = dose if it differs, or a comment. Shown is part of a subset that was picked to be rich in hits. Unless noted, calls follow the shape of the dose curve; as a rule, active = well fitted curve in the direction sought with a large enough effect; inconclusive = small, poorly fitted or top-dose-only effect, or another doubt; inactive = no such curve, though single readings can be large; an effect the other way counts as inactive or inconclusive.

SMILES	Anesthetic bind	PINK1 expr mod	Epigenetic reg	HTT ATP protect	HttQ103 aggreg	TSG101-PTAP inh
COC(=O)C1(C(=O)OC)C[C@@H]2CON=C2[C@H]1c1ccccc1	/	/	.	20µM!	/	/
N#Cc1ccc(-c2cccnc2)nc1SCC(=O)Nc1sc2c(c1C#N)CCC2	.	?	?	.[10 µM]	.	.
CN(C)c1ccc(/C=C/c2c[n+](C)cc3ccccc23)cc1	/	44.7µM	/	/	/	/
COc1ccc(-n2c(C)nc3c(cnn3-c3ccc(Cl)cc3)c2=O)cc1	.	.	.	.	12.6µM	.
CCc1c(O)nc(SCC(=O)Nc2ccc(C)cc2)n(C2CCCCC2)c1=O	.	/	.	.[0.074 µM]	11µM	.
Oc1ccc(Cl)cc1CN1CCOc2c(O)cc(-c3nc4ccccc4s3)cc2C1	/	.	/	/	/	/
Cc1nn(-c2ccccc2)c(C)c1CC(=O)NCC1Cc2cc(-c3cncnc3)ccc2O1 (centres undefined)	/	.	/	/	/	/
O=[N+]([O-])c1ccc(O)c(/C=N/NC(=S)Nc2ccc(Cl)cc2Cl)c1	.	40µM	.	.[10 µM]	.[9.22 µM]	.
CCN1/C(=C/c2sc(-c3ccccc3C)c[n+]2C)Sc2ccccc21	?	?	.	.	2.24µM	.
O=C1C=CCC(/C=C/c2ccccc2)O1 (centres undefined)	.	.	.	/	10µM	.
COc1ccc(N2CC(O)=C(c3nc4ccccc4s3)C2=N)cc1	.	11µM	.	.	.	.
CCOC(=S)SCC(=O)Nc1nccs1	.	.	?	.[10 µM]	5.6µM	.
CCC1CN(CCNC(=O)C(C)(C)O)Cc2cc(OC)ccc2O1 (centres undefined)	/	.	/	/	/	/
Cc1ccc(C(=O)N(Cc2cc3cc4c(cc3nc2N2CCOCC2)CCC4)CC2CCCO2)s1 (centres undefined)	/	.	/	/	/	/
Cc1cccc(OC(C)C(=O)Nc2nonc2-c2ccc(Br)cc2)c1C (centres undefined)	.	.	.	/	/	/
C(=N\Nc1nc(Nc2ccccc2)nc(Nc2ccccc2)n1)/c1cccnc1	.	.	?	.[10 µM]	4.5µM	.
COc1ccc(N2CCn3c2nc2c3c(=O)n(CCc3ccccc3)c(=O)n2C)c(OC)c1	.	/	.	.	.	/
Cc1ccc(O)c(C(=O)c2cnn(C(=O)Cc3csc(C)n3)c2)c1	?	.	.	.[10 µM]	22µM	.
CC(C)C(c1nnnn1C1CCCC1)N(C)C1CCCCC1 (centres undefined)	.	.	.	.	.	.
C/C(=N\OCC(=O)Nc1ccc2c(c1)OCCO2)c1ccc2c(c1)OCCO2	?	.	.	.[10 µM]	28µM	.
COc1ccc(CN2CCOc3ccc(CN4CCN(CCO)CC4)cc3C2)c2ccccc12	/	.	/	/	/	/
Cc1ccc([N+](=O)[O-])cc1N=Nc1c(-c2ccc([N+](=O)[O-])cc2)[nH]n(C(N)=S)c1=O	.	2.8µM	.	/	.	.
Cc1ccc2ccccc2[n+]1CCCS(=O)(=O)[O-]	.	.	.	.	.	.
CCc1ccc(NC(=O)Nc2ccc3c(c2)N(C)C(=O)CS3)cc1	?	17.8µM	.	.	?	.
Cc1nc(C)c(-c2csc(NCc3ccco3)n2)s1	.	.	.	.[10 µM]	.	.
SMILES	Anesthetic bind	PINK1 expr mod	Epigenetic reg	HTT ATP protect	HttQ103 aggreg	TSG101-PTAP inh
CCOc1c2c(c(-c3ccc4c(c3)OCO4)c3cc(OC)c(OC)cc13)C(=O)OC2	/	14.1µM	/	/	/	/
Cc1ccc(C(C#N)c2ccc3c(C(F)(F)F)cc(C(F)(F)F)nc3n2)cc1 (centres undefined)	?	8.9µM	.	.	?	.
CC(C)Cc1nc2cc(NS(=O)(=O)N(C)C)cc(C(=O)N3CCSCC3)c2n1C	/	.	/	/	/	/
CN(C)c1ccc2c(-c3ccccc3)c3ccc(=[N+](C)C)cc-3oc2c1	.	/	/	/	/	/
Cc1cccc(CN2CCc3nnc(C(C)NC(=O)C4CCOCC4)n3CC2)c1 (centres undefined)	/	.	/	/	/	/
CN(C)c1ccc(/C=C\C=C/c2ccnc3ccccc23)cc1	/	11.2µM	/	/	/	/
c1ccc2c(c1)Nc1cc3ccccc3cc1S2	.	.	.	.[10 µM]	.[9.22 µM]	.
Nc1cc(Nc2ccccc2)c2nonc2c1[N+](=O)[O-]	.	45µM	/	/	/	.
c1ccc2c(Nc3ccc4c(c3)OCCO4)c3c(nc2c1)CCC3	.	40µM	.	.[1.9 µM]	.[9.22 µM]	.
COc1cc(C(=O)Oc2c(CN3CCOCC3)cc(Cl)c3cccnc23)cc(OC)c1OC	.	.	?	.	?	.
Cc1cc(=O)[nH]c(SCCCOc2ccccc2Cl)n1	.	.	.	.	?	.
COc1cc(N(C)C)c(OC)cc1/C=C1\C=Cc2ccccc21	/	.	/	/	/	/
Cc1ccc(N=Cc2sc(O)c3ccccc23)cc1	.	.	15.8µM	.[10 µM]	.	?
N#Cc1c(NC(=O)CSc2nnc(-c3ccco3)n2-c2ccccc2)sc2c1CCC2	?	.	.	.	.	.
CN(c1ccccc1)S(=O)(=O)c1cccc(NC(=O)c2cc(=O)c3ccccc3o2)c1	.	.	.	.	13µM	.
N#CC(c1ccccc1)c1ccc2c(C(F)(F)F)cc(C(F)(F)F)nc2n1 (centres undefined)	?	?	.	.	22µM	.
O=C(NC1CCCCC1)C1CCN(S(=O)(=O)c2cccc3nsnc23)CC1	.	10µM	.	.	.	.
CC(C)CC(=O)NC(c1cccs1)c1ccc2cccnc2c1O (centres undefined)	.	.	.	.[10 µM]	.[9.22 µM]	.
CCN(CC)S(=O)(=O)c1ccc2[nH]cc(C(=O)NCCN3CCCCCC3)c(=O)c2c1	?	.	.	.	.	.
COc1ccc(-c2cnc(N)nc2-c2ccc(OC)cc2O)cc1	?	.	.	?	11.2µM	.
O=C(c1cc(-c2ccccc2)on1)N1CCOc2ccc(CN3CCN(c4ccccn4)CC3)cc2C1	/	.	/	/	/	/
CC(C)CNC(=O)COC(=O)c1c2c(nc3ccccc13)/C(=C/c1cccs1)CC2	.	.	.	.[10 µM]	5.6µM	.
CC[n+]1c(C=C2C=C(C)OC(C)=C2)sc2ccccc21	?	22.4µM	7.94µM	.	3.98µM	.
CCN(CC)S(=O)(=O)c1ccc2[nH]cc(C(=O)NCCC3=CCCCC3)c(=O)c2c1	?	.	.	.	10µM	.
O=C1/C(=C/c2ccc(O)cc2)SC(=S)N1Cc1cccnc1	.	35µM	.	/	.	.
CN(C)c1ccc(C=Nc2cnc3ccccc3c2)cc1	/	.	/	/	/	/
CC1CN(CCC(=O)N2CCCC(C(=O)c3nccn3C)C2)Cc2cc(Cl)ccc2O1 (centres undefined)	/	.	/	/	/	/

Screening results: PubChem BioAssay, National Center for Advancing Translational Sciences (NCATS)
